Measured values taken from PubChem BioAssay (NCATS).
Inconclusive results are not listed. Entries that show only a call come without a potency. Unmarked numbers belong to inactive results. Activity calls are given as the source filed them. Calls follow the shape of the dose curve; as a rule, active = well fitted curve in the direction sought with a large enough effect; inconclusive = small, poorly fitted or top-dose-only effect, or another doubt; inactive = no such curve, though single readings can be large; an effect the other way counts as inactive or inconclusive. *1 amine or outer side, *2 acyl side, *3 side chain or, on linkers, in order; H or OH if unused. Where a SMILES comes first, the peptide text is derived from it. Bridges are numbered along the chain shown (N, C = ends). [ ]: non-standard residue; d: D form. The star is where a group is joined. ξ: configuration not given here. X10 = NC1=NCCC(C(N[*:1])C(=O)[*:2])N1; ΔAla(3-NHCONH2) = NC(=O)NC=C(N)C(=O)O; ξβ3hOrn = NCCCC(N)CC(=O)*; Dap = NC[CH](N)C(=O)O

Tests used:
[1] = qHTS of pediatric cancer cell lines to identify multiple opportunities for drug repurposing: Primary screen for NB-EBc1 cells (AID 1347095)
Summary of the method: (§1)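 Luminescence from CellTiter-Glo served as readout of metabolically active cells after 48 h compound exposure. Titrations: MIPE 11-point, from 0.78 nM; NPC 8-point, from 0.59 nM (final). Concentration-response curves came straight from the primary screen.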

[2] = qHTS of pediatric cancer cell lines to identify multiple opportunities for drug repurposing: Primary screen for U-2 OS cells (AID 1347096); also: nearly all actives have a fitted effect of over 50% in size
Summary of the method: (§2)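 Cells (500-1,000/well) in growth media were settled 5 h at 37 degrees C, then given compounds for 48 h. Viability was read as CellTiter-Glo luminescence. Primary runs used MIPE at 11 points (0.78 nM-46 µM) and NPC at 8 points (0.59 nM-46 µM); follow-ups used 11 points.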

[3] = qHTS of pediatric cancer cell lines to identify multiple opportunities for drug repurposing: Primary screen for Saos-2 cells (AID 1347097); also: nearly all actives have a fitted effect of over 40% in size
Summary of the method: as §1

[4] = qHTS of pediatric cancer cell lines to identify multiple opportunities for drug repurposing: Primary screen for SK-N-SH cells (AID 1347098);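 also: DMSO served as neutral control and bortezomib at 2.3 µM as positive control; nearly all actives have a fitted effect of over 65% in size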
Summary of the method: (§3)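 Cells (500-1,000/well) rested 5 h, then received compounds for 48 h; metabolically active cells were measured by CellTiter-Glo luminescence. Final concentrations spanned up to 46 µM (MIPE, 11-point) or 0.59 nM-46 µM (NPC, 8-point) in primary screens, 11-point in follow-ups.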

[5] = qHTS of pediatric cancer cell lines to identify multiple opportunities for drug repurposing: Primary screen for NB1643 cells (AID 1347099); also: nearly all actives have a fitted effect of over 50% in size
Summary of the method: as §1

[6] = qHTS of pediatric cancer cell lines to identify multiple opportunities for drug repurposing: Primary screen for LAN-5 cells (AID 1347100)
Summary of the method: as §2

[7] = qHTS of pediatric cancer cell lines to identify multiple opportunities for drug repurposing: Primary screen for BT-12 cells (AID 1347101); also: nearly all actives have a fitted effect of over 25% in size
Summary of the method: as §3

[8] = qHTS of pediatric cancer cell lines to identify multiple opportunities for drug repurposing: Primary screen for OHS-50 cells (AID 1347103); also: nearly all actives have a fitted effect of over 40% in size; also: potency is read from the fitted curve at half-maximal effect
Summary of the method: as §3

[9] = qHTS of pediatric cancer cell lines to identify multiple opportunities for drug repurposing: Primary screen for RD cells (AID 1347104); also: nearly all actives have a fitted effect of over 55% in size
Summary of the method: as §1

[10] = qHTS of pediatric cancer cell lines to identify multiple opportunities for drug repurposing: Primary screen for MG 63 (6-TG R) cells (AID 1347105); also: nearly all actives have a fitted effect of over 50% in size; also: potency is read from the fitted curve at half-maximal effect
Summary of the method: as §1

[11] = qHTS of pediatric cancer cell lines to identify multiple opportunities for drug repurposing: Primary screen for control Hh wild type fibroblast cells (AID 1347106);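 also: series mostly up to about 46 µM; a drop in luminescence marks cytotoxicity and a rise apparent proliferation; nearly all actives have a fitted effect of over 55% in size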
Summary of the method: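 Viability after 48 h compound treatment at 37C, 500-1,000 cells/well, read as ATP luminescence with CellTiter-Glo. Primary screens used 11-point (MIPE, 0.78 nM-46 µM) or 8-point (NPC, 0.59 nM-46 µM) final concentrations; follow-up screens used 11-point dilutions.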

[12] = qHTS of pediatric cancer cell lines to identify multiple opportunities for drug repurposing: Primary screen for Rh41 cells (AID 1347108);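 also: series mostly up to about 46 µM; luminescence drop marks cytotoxic hits; nearly all actives have a fitted effect of over 70% in size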
Summary of the method: as §1

[13] = qHTS of pediatric cancer cell lines to identify multiple opportunities for drug repurposing: Primary screen for Rh30 cells (AID 1347107); also: series mostly up to about 46 µM; nearly all actives have a fitted effect of over 75% in size
Summary of the method: as §2

[14] = qHTS of pediatric cancer cell lines to identify multiple opportunities for drug repurposing: Primary screen for Rh18 cells (AID 1347102); also: nearly all actives have a fitted effect of over 65% in size
Summary of the method: as §2

With CCCCCN(CCCOC)C(=O)C(CCC(=O)O)NC(=O)c1ccc(Cl)c(Cl)c1 (centres undefined) the Potency [1] was “inactive”, the Potency [2] was “inactive” and the Potency [3] was “inactive”. The Potency [4] was “inactive”, the Potency [5] was “inactive” and the Potency [6] was “inactive”. For the same compound, the Potency [7] was “inactive”, the Potency [8] was “inactive” and the Potency [9] was “inactive”. The Potency [10] was “inactive”, the Potency [11] was “inactive” and the Potency [12] was “inactive”.
With C#Cc1ccc(-c2ccccc2F)cc1 the Potency [1] was “inactive”, the Potency [2] was “inactive” and the Potency [3] was “inactive”. For the same compound, the Potency [4] was “inactive”, the Potency [5] was “inactive” and the Potency [6] was “inactive”. The Potency [7] was “inactive”, the Potency [8] was “inactive” and the Potency [10] was “inactive”. The Potency [11] was “inactive” and the Potency [13] was “inactive”.
With COc1cc2nc(Cl)nc(N)c2cc1OC the Potency [1] was “inactive”, the Potency [2] was “inactive” and the Potency [3] was “inactive”. The Potency [4] was “inactive”, the Potency [5] was “inactive” and the Potency [6] was “inactive”. The Potency [14] was “inactive”, the Potency [9] was “inactive” and the Potency [10] was “inactive”. For the same compound, the Potency [11] was “inactive”, the Potency [13] was “inactive” and the Potency [12] was “inactive”.
For CC(C)(C)c1ccc(C(=O)CCCCl)cc1, the Potency [1] was “inactive”, the Potency [2] was “inactive” and the Potency [3] was “inactive”. For the same compound, the Potency [4] was “inactive”, the Potency [6] was “inactive” and the Potency [7] was “inactive”. For the same compound, the Potency [14] was “inactive”, the Potency [8] was “inactive” and the Potency [9] was “inactive”. The Potency [10] was “inactive”, the Potency [11] was “inactive” and the Potency [13] was “inactive”. The Potency [12] was “inactive”.
For Cc1oc(-c2ccccc2)nc1CCC(=O)c1ccc(CC2SC(=O)NC2=O)cc1 (centres undefined), the Potency [1] was “inactive”, the Potency [2] was “inactive” and the Potency [3] was “inactive”. The Potency [4] was “inactive”, the Potency [5] was “inactive” and the Potency [14] was “inactive”. The Potency [10] was “inactive”, the Potency [11] was “inactive” and the Potency [13] was “inactive”.
For CC[N+](CC)(CC)CCOC(=O)C(C1CCCC1)C1CCCC1, the Potency [1] was “inactive”, the Potency [2] was “inactive” and the Potency [3] was “inactive”. For the same compound, the Potency [4] was “inactive”, the Potency [5] was “inactive” and the Potency [9] was “inactive”. The Potency [10] was “inactive”, the Potency [13] was “inactive” and the Potency [12] was “inactive”.
In the case of CC(C)C[C@@H]1[C@H](c2ccccc2)OC(=O)N1CCCN1CCCCCC1, the Potency [1] was “inactive”, the Potency [2] was “inactive” and the Potency [3] was “inactive”. For the same compound, the Potency [4] was “inactive”, the Potency [5] was “inactive” and the Potency [6] was “inactive”. For the same compound, the Potency [14] was “inactive”, the Potency [10] was “inactive” and the Potency [11] was “inactive”. For the same compound, the Potency [13] was “inactive” and the Potency [12] was “inactive”.
With CC(=O)[C@H]1CC[C@H]2[C@@H]3C=CC4=CC(=O)CC[C@@]4(C)[C@@H]3CC[C@]12C the Potency [1] was “inactive”, the Potency [2] was “inactive” and the Potency [3] was “inactive”. The Potency [4] was “inactive”, the Potency [5] was “inactive” and the Potency [7] was “inactive”. For the same compound, the Potency [14] was “inactive”, the Potency [9] was “inactive” and the Potency [10] was “inactive”. For the same compound, the Potency [11] was “inactive”.
With CCOC(=O)C(=O)CCCCCCl the Potency [1] was “inactive”, the Potency [2] was “inactive” and the Potency [3] was “inactive”. For the same compound, the Potency [4] was “inactive”, the Potency [5] was “inactive” and the Potency [6] was “inactive”. The Potency [7] was “inactive”, the Potency [8] was “inactive” and the Potency [10] was “inactive”. The Potency [11] was “inactive” and the Potency [13] was “inactive”.
For Cc1cc(=O)oc2cc(O[C@@H]3SC[C@@H](O)[C@H](O)[C@H]3O)ccc12, the Potency [1] was “inactive”, the Potency [2] was “inactive” and the Potency [3] was “inactive”. For the same compound, the Potency [4] was “inactive”, the Potency [6] was “inactive” and the Potency [7] was “inactive”. For the same compound, the Potency [14] was “inactive”, the Potency [8] was “inactive” and the Potency [9] was “inactive”. The Potency [10] was “inactive”, the Potency [11] was “inactive” and the Potency [13] was “inactive”. The Potency [12] was “inactive”.
In the case of CN=C(N)NC(=O)Nc1c(C)cccc1C, the Potency [1] was “inactive”, the Potency [2] was “inactive” and the Potency [3] was “inactive”. For the same compound, the Potency [4] was “inactive”, the Potency [6] was “inactive” and the Potency [7] was “inactive”. The Potency [14] was “inactive”, the Potency [8] was “inactive” and the Potency [9] was “inactive”. For the same compound, the Potency [10] was “inactive”, the Potency [11] was “inactive” and the Potency [13] was “inactive”. For the same compound, the Potency [12] was “inactive”.
In the case of COC(=O)/C=C(/C)N, the Potency [1] was “inactive”, the Potency [2] was “inactive” and the Potency [3] was “inactive”. The Potency [4] was “inactive”, the Potency [5] was “inactive” and the Potency [6] was “inactive”. For the same compound, the Potency [7] was “inactive”, the Potency [10] was “inactive” and the Potency [11] was “inactive”. The Potency [13] was “inactive” and the Potency [12] was “inactive”.
NCCCC(N)CC(=O)NCC1NC(=O)C(CO)NC(=O)C(N)CNC(=O)C(C2CCN=C(N)N2)NC(=O)C(=CNC(N)=O)NC1=O (stereo not drawn) (H-[Dap]S[Dap](ξβ3hOrn)[ΔAla(3-NHCONH2)][X10]; lactam 1-C; configuration not given here) gave an activity change, negative = cytotoxic [1] of 29.4% [at 0.597 µM], an activity change, negative = cytotoxic [2] of 13.6% [at 0.597 µM] and an activity change, negative = cytotoxic [3] of 29.1% [at 0.597 µM]. The activity change, negative = cytotoxic [4] was -4.49% [at 0.741 µM], the activity change, negative = cytotoxic [5] was 13.7% [at 0.597 µM] and the activity change, negative = cytotoxic [6] was 6.67% [at 0.597 µM]. It also gave an activity change, negative = cytotoxic [7] of 5.9% [at 0.745 µM], an activity change, negative = cytotoxic [8] of 13.9% [at 0.73 µM] and an activity change, negative = cytotoxic [9] of 2.79% [at 0.597 µM]. It also gave an activity change, negative = cytotoxic [10] of -12% [at 0.597 µM], an activity change, negative = cytotoxic [13] of 22.4% [at 0.597 µM] and an activity change, negative = cytotoxic [12] of 17.6% [at 0.597 µM].
For COC(=O)/C=C\C(=O)OC, the Potency [1] was “inactive”, the Potency [2] was “inactive” and the Potency [3] was “inactive”. For the same compound, the Potency [4] was “inactive”, the Potency [6] was “inactive” and the Potency [7] was “inactive”. The Potency [14] was “inactive”, the Potency [8] was “inactive” and the Potency [9] was “inactive”. The Potency [10] was “inactive”, the Potency [11] was “inactive” and the Potency [13] was “inactive”. For the same compound, the Potency [12] was “inactive”.
For Cc1ccc(O)cc1, the Potency [1] was “inactive”, the Potency [2] was “inactive” and the Potency [3] was “inactive”. For the same compound, the Potency [4] was “inactive”, the Potency [5] was “inactive” and the Potency [6] was “inactive”. The Potency [7] was “inactive”, the Potency [8] was “inactive” and the Potency [9] was “inactive”. For the same compound, the Potency [10] was “inactive”, the Potency [11] was “inactive” and the Potency [13] was “inactive”. For the same compound, the Potency [12] was “inactive”.
With COC(=O)C1=C(C)NC(C)=C(C(=O)OCCc2ccc(N3CCN(C(c4ccccc4)c4ccccc4)CC3)cc2)C1c1cccc([N+](=O)[O-])c1 (centres undefined) the Potency [1] was “inactive”, the Potency [2] was “inactive” and the Potency [3] was “inactive”. The Potency [4] was “inactive”, the Potency [5] was “inactive” and the Potency [6] was “inactive”. For the same compound, the Potency [8] was “inactive”, the Potency [9] was “inactive” and the Potency [11] was “inactive”. For the same compound, the Potency [13] was “inactive” and the Potency [12] was “inactive”.
With CN1CC(=O)N2[C@H](c3ccc4c(c3)OCO4)c3[nH]c4ccccc4c3C[C@@H]2C1=O the Potency [1] was “inactive”, the Potency [2] was “inactive” and the Potency [3] was “inactive”. For the same compound, the Potency [4] was “inactive”, the Potency [5] was “inactive” and the Potency [6] was “inactive”. The Potency [7] was “inactive”, the Potency [8] was “inactive” and the Potency [9] was “inactive”. For the same compound, the Potency [10] was “inactive”, the Potency [11] was “inactive” and the Potency [13] was “inactive”. The Potency [12] was “inactive”.
In the case of C/C(=N/NC(=O)c1ccncc1)C(=O)O, the Potency [1] was “inactive”, the Potency [2] was “inactive” and the Potency [3] was “inactive”. For the same compound, the Potency [4] was “inactive”, the Potency [6] was “inactive” and the Potency [7] was “inactive”. The Potency [14] was “inactive”, the Potency [8] was “inactive” and the Potency [9] was “inactive”. For the same compound, the Potency [11] was “inactive”, the Potency [13] was “inactive” and the Potency [12] was “inactive”.
For O=C1Nc2ccccc2C1(c1ccc(O)cc1)c1ccc(O)cc1, the Potency [1] was “inactive”, the Potency [2] was “inactive” and the Potency [3] was “inactive”. The Potency [6] was “inactive”, the Potency [7] was “inactive” and the Potency [8] was 872 nM (active). For the same compound, the Potency [9] was “inactive”, the Potency [10] was 133 nM (active) and the Potency [11] was “inactive”. For the same compound, the Potency [13] was “inactive”.
